Hits are enriched below; roughly 2.6% of the tested compounds scored in any of these assays.
PAFAH1B2 FP inh = PAFAH1B2 (human) inhibition | inhibition, % at 3.39 µM | P68402 | recombinant PAFAH1B2, FP-rhodamine activity probe, fluorescence polarization | hit rate 1.2% among 340,000 | AID 492953;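 active means inhibition above the mean of all tested compounds plus 3 SD, cut at about 24% in these data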
PAFAH1B3 inh = PAFAH1B3 (human) inhibition; Q15102; recombinant PAFAH1B3, FP-rhodamine probe, fluorescence polarization; inhibition, % at 3.39 µM; hit rate 0.28% among 340,000;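 active means inhibition above the screen-wide average of all tested compounds plus 3 SD, cut at about 25% in these data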
PKA-R2B act = activators of human PKA-R2B complex | P22694+P31323 | PKA-R2B holoenzyme dissociation, Cy5-IP20 fluorescence polarization; R2B truncated from residue 108, S112A mutant; 0% DMSO only, 100% 113 µM cGMP | activation, % at 11.4 µM | hit rate 0.079% among 340,000 | AID 504700;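 active means activation above a cutoff set at the mean over all compounds plus 3 SD, cut at about 18% in these data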;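 further: higher means more holoenzyme dissociation and a rise in polarization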
pPAFAH FP inh = pPAFAH (human) enzyme inhibition. recombinant pPAFAH, FP-rhodamine probe fluorescence polarization. inhibition, % at 3.39 µM. hit rate 1.5% among 330,000. AID 463082;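 active means inhibition above the mean inhibition across the screen plus 3 SD, cut at about 25% in these data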;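 further: inhibitors block binding of the rhodamine activity-based probe so polarization drops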
PKA-R1A activ = activates the PKA-R1A holoenzyme complex. P00514+P68181. PKA-R1A dissociation, Cy5-IP20 fluorescence polarization; scaled: DMSO 0%, 113 µM cGMP 100%. activation, % at 11.4 µM. hit rate 0.083% among 340,000. AID 504707;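 active means percent activation above the mean of all tested compounds plus 3 SD, cut at about 19% in these data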;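 further: higher means more PKAc released from R1A so a rise in polarization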
PAFAH2 FP inh = inhibitors of human PAFAH2; Q99487; recombinant PAFAH2, FP-rhodamine activity probe, fluorescence polarization; inhibition, % at 3.39 µM; hit rate 0.99% among 340,000; AID 492956;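 active means inhibition above the mean over all tested compounds plus 3 SD, cut at about 30% in these data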;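 further: inhibitors block probe labeling of enzyme so polarization drops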
R1A FP artifact = fluorescence polarization artifact in PKA-R1A activator counter-screen; shares compounds with PKA-R1A activ; Cy5-IP20 peptide alone, fluorescence polarization artifact counterscreen; activation, % at 11.4 µM; hit rate 7% among 280; AID 504799;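 active means mean activation over triplicate runs exceeds the adjusted cutoff derived for the parent primary screen, cut at about 19% in these data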;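 further: no PKA protein present so any polarization rise reflects compound interference; higher means stronger polarization artifact and likely false positive in parent screen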
PKA-R1A act conf = confirmation of PKA-R1A complex activators; hit rate 9% among 280; activation, % at 11.4 µM; shares compounds with PKA-R1A activ; Cy5-IP20 fluorescence polarization, PKA-R1A holoenzyme dissociation;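 active means mean activation over replicate wells exceeds the adjusted hit threshold taken from the earlier primary screen, cut at about 20% in these data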
Target sequence (P00514 whole entry, looked up): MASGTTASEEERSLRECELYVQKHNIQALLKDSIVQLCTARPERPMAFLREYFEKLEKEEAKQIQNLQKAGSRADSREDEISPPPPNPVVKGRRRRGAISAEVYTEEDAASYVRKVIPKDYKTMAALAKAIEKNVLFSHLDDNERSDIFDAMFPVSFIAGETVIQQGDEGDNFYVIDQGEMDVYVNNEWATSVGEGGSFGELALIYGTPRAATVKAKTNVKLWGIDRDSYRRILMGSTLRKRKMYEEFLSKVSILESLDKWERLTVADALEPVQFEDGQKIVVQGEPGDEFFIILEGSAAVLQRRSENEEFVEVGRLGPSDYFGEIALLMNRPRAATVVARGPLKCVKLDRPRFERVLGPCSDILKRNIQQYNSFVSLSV
A number is an active result; n = inactive; x = no result given.

SMILES	PAFAH1B2 FP inh	PAFAH1B3 inh	PKA-R2B act	pPAFAH FP inh	PKA-R1A activ	PAFAH2 FP inh	R1A FP artifact	PKA-R1A act conf
O=S(=O)(c1ccc(Cl)cc1)N1CCC(N2CCCCCC2)CC1	n	n	n	n	n	n	x	x
COc1cccc(C(=O)N2CCN(C(=O)C3CCCO3)CC2)c1 (configuration not stated)	n	n	n	n	20	n	n	n
CC(NC(=O)Cc1ccccc1)c1ccccc1 (configuration not stated)	n	n	n	n	19	n	n	n
Cc1cc(Br)c(NC(=O)CN2C(=O)NC3(CCOc4ccccc43)C2=O)c(Br)c1 (configuration not stated)	x	x	n	x	20	x	n	n
CC(NC(=O)Cc1ccccc1)c1ccc(F)cc1 (configuration not stated)	n	n	n	n	n	n	x	x
COCCCn1c(SCC(=O)NC2CCCC2)nnc1-c1ccco1	n	n	n	n	26	n	n	n
CC1=NN(c2ccccc2)C(c2ccco2)C1 (configuration not stated)	n	n	n	x	20	n	n	n
CCOC(=O)c1ccc(NC(=O)c2ccc[n+]([O-])c2)cc1	n	n	n	n	n	n	x	x
CCOc1ccccc1N(CC(=O)NC1CCCC1)S(=O)(=O)c1ccc(C)cc1	n	n	n	n	n	n	x	x
COc1cccc(/C=N/NC(=O)CCc2ccccc2)c1	n	n	n	n	23	n	n	n
N=c1c(C(=O)NC2CCCCC2)cc2c(=O)n3ccccc3nc2n1Cc1ccc(F)cc1	n	n	n	n	n	n	x	x
O=C1C2CCCN2C(=O)N1CCCCN1CCN(c2ccccc2)CC1 (configuration not stated)	n	n	n	n	n	n	x	x
CC1=C/C(=C(/c2ccc(O)c(C)c2)c2ccccc2S(=O)(=O)O)C=CC1=O	n	n	n	n	n	n	x	x
C[C@@H]1CN([C@H](C)CO)S(=O)(=O)c2ccc(Br)cc2O[C@H]1CN(C)C(=O)Cc1ccccn1	x	x	n	x	n	x	x	x
Cc1cc(C(=O)COC(=O)c2ccc(CO)cc2)c(C)n1CC1COc2ccccc2O1 (configuration not stated)	n	n	n	n	19	n	n	n
Fc1ccccc1N1CCN(C2CCN(Cc3c[nH]c4ccccc34)CC2)CC1	n	n	n	n	19	n	n	n
COCCCn1c(=O)/c(=C\c2cccc(OC)c2OC)s/c1=C(/C#N)C(=O)Nc1ccc(C(=O)O)cc1	n	n	n	n	n	n	x	x
Cc1ccc(-c2ccc(=O)n(CCC(=O)NCc3ccccn3)n2)cc1	n	n	n	n	19	n	n	n
O=C(Nc1ccc(Oc2cccnc2)cc1)C1CCN(Cc2ccccc2)CC1	n	n	n	n	19	n	n	n
COc1ccccc1/C=C/C(=O)OCC(=O)NCCC1=CCCCC1	n	n	n	n	n	n	x	x
Cc1ccc(CC(=O)NCCc2ccc(S(N)(=O)=O)cc2)cc1	n	n	n	n	19	n	n	n
CCC(CO)n1cnnc1-c1ccncc1 (configuration not stated)	n	n	n	n	20	n	n	n
CC(C)/C(C=O)=C(/NC1CCCCC1)c1ccccc1	n	n	n	n	n	n	x	x
Cc1ccc2c(c1)N(S(=O)(=O)c1ccc3c(c1)NC(=O)CC(=O)N3)CCO2	n	n	n	n	n	n	x	x
O=C(CC(=O)Nc1cccc(Cl)c1Cl)Nc1cccc(Cl)c1Cl	n	n	n	n	n	n	x	x
SMILES	PAFAH1B2 FP inh	PAFAH1B3 inh	PKA-R2B act	pPAFAH FP inh	PKA-R1A activ	PAFAH2 FP inh	R1A FP artifact	PKA-R1A act conf
O=C(CN1C(=O)c2cccnc2C1=O)c1ccccc1	n	n	n	n	20	n	n	n
CCCn1c(SCC(=O)N2CCCC2)nc2c1c(=O)n(C)c(=O)n2C	n	n	n	n	21	n	n	n
O=C(COC(=O)c1cnccn1)Nc1ccc(Cl)cn1	n	n	n	n	n	n	x	x
Cc1cc(C)c(NC(=O)CS(=O)CC(=O)N2CCN(c3cccc(C)c3C)CC2)c(C)c1 (configuration not stated)	n	n	n	n	n	n	x	x
O=C(Cc1ccc(F)cc1)N[C@@H]1c2ccccc2CC[C@@H]1OCc1ccccc1	n	n	n	n	n	n	x	x
O=C(COC(=O)C1COc2ccccc2O1)NC(=O)NC1CCCC1 (configuration not stated)	n	n	n	n	20	n	n	n
Cn1nc(C(F)(F)F)c(-c2ccccc2)c1NC(=O)CCC(=O)O	x	x	x	n	x	x	x	x
Cc1cccc(/C=N/n2c(-c3cc(-c4ccccc4)n[nH]3)n[nH]c2=S)c1	n	n	n	n	19	n	n	n
Cc1sc(N)nc1-c1ccccc1	n	n	n	n	21	n	n	n
COc1cc(C(C)=O)ccc1COc1ccc(C(=O)OCC(=O)NC2CCS(=O)(=O)C2)cc1OC (configuration not stated)	n	n	n	n	n	n	x	x
O=C(CCNC(=O)c1ccco1)NCc1ccc(F)cc1	n	n	n	n	n	n	x	x
O=C(COc1ccc([N+](=O)[O-])cc1Cl)N1CCOCC1	n	n	n	n	n	n	x	x
COc1ccc(Cn2ccnc2)cc1Br	n	n	n	n	20	n	n	n
Cn1c(N)c(C(=O)COC(=O)c2cc(S(=O)(=O)NCc3ccccc3)ccc2O)c(=O)n(C)c1=O	n	n	n	x	n	n	x	x
COCCn1c(N)c(N(Cc2ccccc2)C(=O)COc2ccc(F)cc2Cl)c(=O)[nH]c1=O	n	n	n	n	20	n	n	n
Cc1ccc2cc3c(N)c(C(=O)N4CCOCC4)sc3nc2c1	n	n	n	n	19	n	n	n
COc1cc(NC(=O)c2cc(-c3ccco3)on2)cc(OC)c1OC	n	n	n	n	19	n	n	n
CC(C)(C)S(=O)(=O)c1cnc(-c2ccccn2)nc1N	n	n	n	n	20	n	n	n
O=C(O)c1cccc(S(=O)(=O)Nc2ccccc2Cl)c1	n	n	n	n	n	n	x	x
